An excerpt weighted towards active compounds, which were near 5.8% of everything screened.
Gal4-VP16 FLuc: Gal4-VP16 reporter inhibition counter-screen. Drosophila S2 Gal4-VP16 UAS-luciferase, luminescence, 20 h. Potency, µM (series often up to 53.6 µM), for the others: top-dose activity, negative = inhibition, hits mostly inhibitors. 3.5% of 310,000 active. AID 2546;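 further: Gal4-VP16 expression switched on by copper sulfate through the metallothionein promoter; potency means the concentration at half of the fitted maximal effect; on the % scale 0 is the no-effect control and ±100 the full control effect; nearly all actives have a fitted effect of over 50% in size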
TRPV1 agonist: activates the human vanilloid receptor TRPV1; Q8NER1; TRPV1-expressing cells, Fluo-8 calcium influx, agonist mode; activation, % at 8.33 µM; 0.19% of 320,000 active; AID 540275; in the data active means activation above about 80%; inconclusive means between about 30% and that limit; further: 0% is about no effect
Target sequence (Q8NER1 whole entry, looked up): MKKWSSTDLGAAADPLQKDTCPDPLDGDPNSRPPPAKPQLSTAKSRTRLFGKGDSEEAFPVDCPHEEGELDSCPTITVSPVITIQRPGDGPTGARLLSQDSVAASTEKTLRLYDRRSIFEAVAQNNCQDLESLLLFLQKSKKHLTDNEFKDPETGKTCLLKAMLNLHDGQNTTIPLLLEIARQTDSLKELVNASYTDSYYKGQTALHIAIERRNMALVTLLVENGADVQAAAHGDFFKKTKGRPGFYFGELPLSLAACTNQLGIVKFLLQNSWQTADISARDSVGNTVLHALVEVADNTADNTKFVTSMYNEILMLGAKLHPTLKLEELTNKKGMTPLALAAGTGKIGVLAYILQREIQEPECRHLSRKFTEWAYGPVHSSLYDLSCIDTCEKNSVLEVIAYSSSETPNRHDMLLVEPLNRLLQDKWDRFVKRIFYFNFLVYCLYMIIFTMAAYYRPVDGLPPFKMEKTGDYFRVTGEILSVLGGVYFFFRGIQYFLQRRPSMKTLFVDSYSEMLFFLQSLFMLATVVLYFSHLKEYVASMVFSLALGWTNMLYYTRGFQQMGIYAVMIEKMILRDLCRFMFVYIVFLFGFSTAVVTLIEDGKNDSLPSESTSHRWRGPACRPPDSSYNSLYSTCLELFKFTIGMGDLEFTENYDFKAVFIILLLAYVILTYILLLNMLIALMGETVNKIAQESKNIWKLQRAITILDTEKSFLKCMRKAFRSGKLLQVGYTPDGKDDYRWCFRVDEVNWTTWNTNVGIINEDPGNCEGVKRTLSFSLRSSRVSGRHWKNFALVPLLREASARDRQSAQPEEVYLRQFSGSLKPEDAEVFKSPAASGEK
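Fluo-8 calcium influx in TRPV1-expressing cells, kinetic read (ex 480/em 520 nm). Compound added and read 3 min for agonist activity, followed by capsaicin at EC20 final and 2 min further read for enhancement.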
TRPV1 PAM: potentiators of human vanilloid receptor 1 (TRPV1). AID 540277. Q8NER1. 0.02% of 320,000 active. TRPV1-expressing cells, Fluo-8 calcium influx, capsaicin EC20 potentiation. potentiation, % at 8.33 µM; in the data active means potentiation above about 80%; inconclusive means between about 30% and that limit; further: 0% is about no effect
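TRPV1-expressing cells were cultured overnight at 35.5C and loaded with Fluo-8 calcium dye for 40 to 90 min at room temperature. After a 10 s baseline, compound was added and calcium influx was read kinetically for 3 min (ex 480/em 520 nm).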
RORgamma inh: inhibitors of mouse ROR gamma transcriptional activity | P51450 | Potency, µM (top dose mostly 53.6 µM), without a hit: at the top dose activity change, negative = inhibition, hits mostly inhibitors | 5.4% of 310,000 active | AID 2551 | Drosophila S2 Gal4-RORgamma UAS-luciferase reporter, 20 h; further: potency means the concentration at half of the fitted maximal effect; on the % scale 0 is the no-effect control and ±100 the full control effect; nearly all actives have a fitted effect of over 60% in size
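Using a luciferase readout, inhibitors were identified by reduced reporter activity in Drosophila cells coexpressing a copper-inducible Gal4–ROR gamma fusion and UAS-driven Photinus luciferase, incubated 20 hr after 700 uM copper sulfate.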
uPA surface inh: inhibitors of cell surface uPA generation. Potency, µM (highest dose often 38.3 µM), for the others: top-dose activity change, negative = inhibition, hits mostly inhibitors. cell surface uPA generation assay, qHTS. 0.31% of 330,000 active; active means well fitted inhibition curve with a large enough effect; inconclusive means small, poorly fitted or top-dose-only effect; inactive means no such curve, though single readings can be large or run the other way; tested in mouse RAW 264.7 cells; further: potency means the concentration at half of the fitted maximal effect; on the % scale 0 is the no-effect control and ±100 the full control effect; nearly all actives have a fitted effect of over 55% in size
An asterisk follows results filed as active; [ ] = dose if it differs, or a comment. Unless noted, the call rests on the fitted dose curve; in most records, active means well fitted curve in the direction sought with a large enough effect; inconclusive means small, poorly fitted or top-dose-only effect, or another doubt; inactive means no such curve, though single readings can be large; an effect the other way counts as inactive or inconclusive.

Results for CN(c1ccccc1)S(=O)(=O)c1cccc(C(=O)Nc2nccs2)c1 ?
Gal4-VP16 FLuc: inconclusive; TRPV1 agonist: 27; TRPV1 PAM: -12; RORgamma inh: 22%; uPA surface inh: 0%

What do the screens show for `CCOc1ccccc1NC(=S)NC(=O)CCCOc1ccc(Cl)cc1Cl`?
Gal4-VP16 FLuc: 22µM*; TRPV1 agonist: -8; TRPV1 PAM: 16; RORgamma inh: 5µM*; uPA surface inh: 3%

How did CCCNC(=O)OC[C@@H]1O[C@H](CCO/N=C\[C@@H](C)[C@H](OCc2ccccc2)C(C)C)C=C[C@@H]1Oc1ccc(OC)cc1 do in these assays?
Gal4-VP16 FLuc: 3%[10 µM]; RORgamma inh: 14%[10 µM]

Results for O=C(CNCc1ccc(Cl)cc1)Nc1ccc(C(=O)N2CCCCCC2)cc1 ?
Gal4-VP16 FLuc: -3%; TRPV1 agonist: 2; TRPV1 PAM: 2; RORgamma inh: 44%; uPA surface inh: 3%

How did S=C(NCc1ccco1)Nc1ccc(N2CCOCC2)cc1 do in these assays?
Gal4-VP16 FLuc: -3%; TRPV1 agonist: 0; TRPV1 PAM: 1; RORgamma inh: -13%; uPA surface inh: -2%

How did CN(CC(=O)Nc1cccc(S(=O)(=O)N2CCCC2)c1)Cc1ccccc1 do in these assays?
uPA surface inh: 4%

How did CC(C)(C)C1CCc2c(sc(NC(=O)CSc3ncn[nH]3)c2C#N)C1 (stereo not drawn) do in these assays?
Gal4-VP16 FLuc: 11µM*; TRPV1 agonist: 21; TRPV1 PAM: -9; RORgamma inh: inconclusive

Results for CCOC(=O)/C(C#N)=C1\C(=O)N(Cc2ccccc2)c2ccccc21 ?
Gal4-VP16 FLuc: -7%; TRPV1 agonist: 2; TRPV1 PAM: 2; RORgamma inh: -4%; uPA surface inh: -3%

What do the screens show for `CCN(c1ccccc1)S(=O)(=O)c1cnc[nH]1`?
Gal4-VP16 FLuc: 10%; TRPV1 agonist: -3; TRPV1 PAM: 8; RORgamma inh: -1%; uPA surface inh: 2%

How did N=C(N)SCc1nc2ccccc2c(=O)n1-c1ccccc1 do in these assays?
Gal4-VP16 FLuc: inconclusive; TRPV1 agonist: -5; TRPV1 PAM: inconclusive; RORgamma inh: 2%; uPA surface inh: -1%

How did CCCCCCCCCn1c2c(c(=N)c3c1CCC3)CCC2 do in these assays?
Gal4-VP16 FLuc: inconclusive; TRPV1 agonist: -2; TRPV1 PAM: -8; RORgamma inh: 62%; uPA surface inh: -7%

What do the screens show for `COc1cccc([C@@H]2Oc3ccc(OC)cc3C[C@H]2OC(=O)NCc2ccco2)c1`?
Gal4-VP16 FLuc: -10%; RORgamma inh: 19%

Results for N#C/C(=C\c1cccc([N+](=O)[O-])c1)C(=O)NCc1ccc(Cl)cc1 ?
Gal4-VP16 FLuc: 18µM*; TRPV1 agonist: -1; TRPV1 PAM: 9; RORgamma inh: inconclusive; uPA surface inh: -3%

How did CC(C)C(=O)NC(=S)N(Cc1ccccc1)Cc1ccccc1 do in these assays?
Gal4-VP16 FLuc: 5µM*; TRPV1 agonist: 21; TRPV1 PAM: -12; RORgamma inh: 2.8µM*; uPA surface inh: -19%

What do the screens show for `CCCC(=O)O[C@]1(C(=O)CCl)[C@@H](C)C[C@H]2[C@@H]3CCC4=CC(=O)C=C[C@]4(C)[C@@]3(F)C(=O)C[C@@]21C`?
Gal4-VP16 FLuc: -3%; TRPV1 agonist: 13; TRPV1 PAM: -3; RORgamma inh: 10µM*; uPA surface inh: -17%

How did O=C(N/N=C/c1cccc(O)c1)NC1CCCCC1 do in these assays?
Gal4-VP16 FLuc: -18%; TRPV1 agonist: 2; TRPV1 PAM: 1; RORgamma inh: inconclusive; uPA surface inh: 2%

What do the screens show for `O=C(CNC(=O)c1ccc(F)cc1)N/N=C/c1cc(Br)ccc1OC(=O)/C=C/c1ccco1`?
Gal4-VP16 FLuc: inconclusive; TRPV1 agonist: 0; TRPV1 PAM: 13; RORgamma inh: 5µM*; uPA surface inh: 1%

How did Oc1cccc2ccc(/C=C/c3c(F)cccc3Cl)nc12 do in these assays?
Gal4-VP16 FLuc: inconclusive; TRPV1 agonist: 0; TRPV1 PAM: 13; RORgamma inh: 3.2µM*; uPA surface inh: 0%

What do the screens show for `Oc1cccc(C(Nc2nccs2)c2ccc3cccnc3c2O)c1` (stereo not drawn)?
Gal4-VP16 FLuc: 3.5µM*; TRPV1 agonist: -6; TRPV1 PAM: 1; RORgamma inh: 1.4µM*; uPA surface inh: -2%

What do the screens show for `CCCCN(CCCC)C(=S)NC(=O)C(C)(C)C`?
Gal4-VP16 FLuc: 6.3µM*; TRPV1 agonist: 5; TRPV1 PAM: -5; RORgamma inh: 3.2µM*; uPA surface inh: 0%

What do the screens show for `COc1cc(C(=O)N/N=C/c2ccc(OC(=O)c3cccc(C)c3)cc2)ccc1O`?
Gal4-VP16 FLuc: -14%; TRPV1 agonist: 13; TRPV1 PAM: 5; RORgamma inh: 27%; uPA surface inh: 0%

How did COc1ccccc1N=NC1C(=O)N(C(N)=S)N=C1C (stereo not drawn) do in these assays?
Gal4-VP16 FLuc: 3.2µM*; TRPV1 agonist: -2; TRPV1 PAM: 3; RORgamma inh: inconclusive; uPA surface inh: -3%

Results for Cc1c(C(=O)NC(=S)NCC(C)C)oc2ccccc12 ?
Gal4-VP16 FLuc: inconclusive; TRPV1 agonist: 2; TRPV1 PAM: -9; RORgamma inh: -30%; uPA surface inh: 1%

What do the screens show for `Cc1cc(C)c(S(=O)(=O)N/N=C/c2ccc([N+](=O)[O-])o2)c(C)c1`?
Gal4-VP16 FLuc: 20µM*; TRPV1 agonist: -6; TRPV1 PAM: 15; RORgamma inh: inconclusive; uPA surface inh: -7%

What do the screens show for `CCNc1ncc2ncc(=O)n(CCOC)c2n1`?
Gal4-VP16 FLuc: -3%; RORgamma inh: -29%

How did Cc1ccc(OCC(=O)NNC(=O)CSc2ncnc3sc(C)c(C)c23)cc1 do in these assays?
Gal4-VP16 FLuc: 4%; TRPV1 agonist: 0; TRPV1 PAM: -2; RORgamma inh: -15%; uPA surface inh: 10%

What do the screens show for `COC(=O)c1ccc(-n2c(C)cc(/C=N/Nc3nc(C)cc(=O)[nH]3)c2C)cc1`?
Gal4-VP16 FLuc: -16%; TRPV1 agonist: 4; TRPV1 PAM: inconclusive; RORgamma inh: inconclusive; uPA surface inh: 5%

How did COc1ccc(/C=C/C(=O)c2ccc(O)cc2O)cc1OC do in these assays?
Gal4-VP16 FLuc: inconclusive; RORgamma inh: 2µM*

What do the screens show for `Cc1cccc(NC2=C(Cl)C(=O)OC2OC(=O)c2ccco2)c1` (stereo not drawn)?
Gal4-VP16 FLuc: inconclusive; TRPV1 agonist: 24; TRPV1 PAM: -2; RORgamma inh: 11µM*; uPA surface inh: -4%

How did CC(=O)Oc1ccc2nc(/C=C/c3ccccc3)oc(=O)c2c1 do in these assays?
Gal4-VP16 FLuc: inconclusive; TRPV1 agonist: -4; TRPV1 PAM: inconclusive; RORgamma inh: 6.3µM*; uPA surface inh: -10%

What do the screens show for `O=C(/C=C/c1ccco1)NC(=S)Nc1cc(C(F)(F)F)ccc1N1CCOCC1`?
Gal4-VP16 FLuc: inconclusive; TRPV1 agonist: 26; TRPV1 PAM: -10; RORgamma inh: 6.3µM*; uPA surface inh: 3%
